Source: ChEMBL document CHEMBL4513216, “Probing the Open Global Health Chemical Diversity Library for Multistage-Active Starting Points for Next-Generation Antimalarials” (ACS Infect Dis, 2020)
Among all 65,000 compounds or so, about 2,100 (3.2%) showed an effect of 50% or more. The median lay at about -52%. Many of the other results were omitted from the sample, so strong results are more common in it than they were.

Tested on: Plasmodium falciparum
Assay: Screen against P. falciparum Asexual Blood Stage (ABS), at 5uM
Format: functional, Dd2
Conditions: tested at 5 uM

Compound	INHIBITION [%]
Cc1cc(Cc2ccccc2F)cc(C2CCCNC2)n1 (configuration not stated)	64.8
COc1ccc(CN2CCCC(N3CCCC3)C2)cc1Cn1cncn1 (configuration not stated)	-34.2
Cc1nn(C)c2cn(C(C)C(=O)NCc3ccccn3)nc12 (configuration not stated)	-17.6
N#Cc1cccnc1OC1CCN(S(=O)(=O)c2c(F)cccc2F)CC1	-88.3
CO[C@H]1CN(C(C)C)C[C@@H]1NC(=O)c1cc(-c2ccccc2F)n[nH]1	-41.9
CN1CCN(S(=O)(=O)c2cccc(F)c2)c2cnccc21	13.2
Cc1nc(-n2cnnc2)ccc1-c1cccc2c1CCNC2	68.7
CN(Cc1cccnc1)[C@@H]1CN(Cc2nccn2C)[C@@H]2CCCO[C@H]12	-13.9
COCC1CN(S(=O)(=O)C2CC2)Cc2ncn(CC3CC3)c21 (configuration not stated)	-17.1
N#CCCCOc1cccnc1NC(=O)Cc1ccccc1F	-150
COCCN(C)C[C@@H]1CCC[C@@H]2CN(c3ncccn3)C[C@@H]21	33.9
Cc1cc(C)n(CC(C)Nc2nc(C)nc3c2CCNC3)n1 (configuration not stated)	2.63
COC(=O)CCN1CCCC1c1cccc2c1OCCO2 (configuration not stated)	-42.1
O=C(CN1CCOCC1)N(c1ccccc1)c1ccccc1	-110
CCN1CC(CN(C)Cc2nc(-c3cccc(C)c3)oc2C)CC1=O (configuration not stated)	-142
Cc1ccc(CNCc2ccc(N3CCC(CO)CC3)nc2)c(C)c1	-47.4
CNC(=O)c1cn2cc(-c3ccccc3Cl)n(CC3CC3)c(=O)c2n1	54.7
C[C@]1(O)CN(CCO)CC[C@@H]1Oc1cccc(F)c1	65.2
CSCCc1ccc(NC(=O)NCc2ccnc(N(C)C)c2)cc1	-46.2
CN(C)C(=O)NCc1ncn2c1CN(Cc1cccs1)CCC2	-61.4
CCc1nnc(Nc2cccc(C3CCN(S(=O)(=O)N(C)C)CC3)n2)s1	7.99
CCCn1ncc(CN2C[C@@H]3CCCN3C[C@@H]2CCSC)c1C	29.3
Cc1noc(C)c1CN(C)C(=O)NC1CCOCC1	16
O=C1CC2(CCN(Cc3ccoc3)CC2)CN1Cc1cc(F)cc(F)c1	56.5
COCC(=O)N1C[C@H]2CCC[C@@]2(COC)C1	-47.2
Cn1cc(CNCCn2cccn2)c(-c2cccnc2)n1	-42
Cc1ccc(C(=O)O)cc1CNC(=O)CN1CC[C@](C)(O)C(C)(C)C1	-0.0274
